Sampled rows, rich in hits. Any-hit rate of the full collection: about 2.6%.
TCR CD3 inh – inhibitors of human TCR-CD3 interaction, primary screen, biochemical, fluorescence, TAMRA-labeled TCR probe; inhibition, % at 9.4 µM; AID 651800, 2012; hit rate 0.37% among 360,000; T-cell receptor (TCR); in the data active = inhibition above about 19%;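 also: recombinant mutant TCR 2C K166C tagged with TAMRA read by polarization; 0% = receptor in buffer alone and 100% = receptor with positive control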
PRMT1 FP inh – PRMT1 methyltransferase inhibitors, primary screen, biochemical, fluorescence polarization | recombinant PRMT1, activity-based probe fluorescence polarization | hit rate 1.3% among 370,000 | AID 652257, 2013 | inhibition, % at 2.79 µM | Protein arginine N-methyltransferase 1 (Homo sapiens), Q99873;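 active = inhibition above about 21% made by adding two undisclosed values, limit read from the data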
PAD4 FP inh – human PAD4 inhibitors, primary screen, biochemical, fluorescence polarization, 1536-well format; AID 485272, 2010; recombinant PAD4, RCA probe fluorescence polarization; inhibition, % at 6.36 µM; hit rate 0.41% among 330,000; Protein-arginine deiminase type-4 (Homo sapiens), Q9UM07;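 active = percent inhibition above a cutoff equal to the mean of all tested compounds plus 3 SD, cut at about 15% in these data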;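 also: 0% = PAD4 with RCA probe and DMSO and 100% = probe without PAD4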
PME-1 inh – PME-1 inhibitors via competitive probe labeling, primary screen, biochemical, fluorescence polarization, FP-Rh probe, HTS; recombinant PME-1; hit rate 0.53% among 320,000; inhibition, % at 5.9 µM; AID 2130, 2009; Protein phosphatase methylesterase 1 (Homo sapiens), Q9Y570;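 active = inhibition above the campaign mean of all compounds plus 3 SD, cut at about 26% in these data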;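 also: competitive labeling of PME-1 active site by serine hydrolase directed probe; 0% = PME-1 with DMSO and 100% = wells lacking PME-1 enzyme; inhibitors block probe labeling so polarization falls and inhibition rises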
Target sequence (Q9Y570 whole entry, looked up): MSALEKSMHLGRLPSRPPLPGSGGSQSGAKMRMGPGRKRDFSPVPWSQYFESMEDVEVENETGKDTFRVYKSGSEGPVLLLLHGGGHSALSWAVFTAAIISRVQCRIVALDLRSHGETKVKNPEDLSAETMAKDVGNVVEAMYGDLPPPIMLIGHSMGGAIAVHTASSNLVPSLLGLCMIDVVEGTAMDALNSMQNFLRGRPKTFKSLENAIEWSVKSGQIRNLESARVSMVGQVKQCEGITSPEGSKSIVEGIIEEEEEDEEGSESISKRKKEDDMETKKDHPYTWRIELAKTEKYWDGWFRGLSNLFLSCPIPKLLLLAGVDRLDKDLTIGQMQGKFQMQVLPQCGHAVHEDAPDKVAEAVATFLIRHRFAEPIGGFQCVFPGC
Fam108B counter – mouse Fam108B serine hydrolase inhibitors, primary screen, counter-screen for RBBP9 inhibitor project, biochemical, fluorescence polarization | AID 1947, 2009 | hit rate 0.33% among 300,000 | inhibition, % at 9.51 µM | recombinant Fam108B, FP-Rh probe fluorescence polarization;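 active = inhibition above the screen mean inhibition plus 3 SD, computed separately per campaign, cut at about 18% in these data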;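 also: inhibitors lower polarization as less probe binds the enzyme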
SIAE inh – human SIAE inhibitors, primary screen, biochemical, fluorescence polarization, FP-Rh probe, 1536-well HTS; SIAE FP-Rh probe binding; inhibition, % at 9.66 µM; hit rate 0.69% among 370,000; Sialate O-acetylesterase (Homo sapiens), Q9HAT2;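 active = inhibition above a cutoff: mean of compounds within the control limits plus 3 SD of those, cut at about 17% in these data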;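 also: 0% = plate median of compound wells and 100% = probe without SIAE protein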
SIAE confirm – human SIAE inhibitors, retest, confirmation, biochemical, fluorescence polarization, FP-Rh probe, triplicate. shares compounds with SIAE inh. SIAE FP-Rh activity-based probe. inhibition, % at 9.66 µM. hit rate 13% among 2,300. AID 1117263, 2014;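 active = mean inhibition of the replicates above the hit cutoff set in the primary screen, cut at about 17% in these data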;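 also: 0% = SIAE with DMSO and probe and 100% = probe without SIAE; inhibitors lower polarization as more probe stays unbound to SIAE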
* = called active by the depositor; nt = no result given.

SMILES	TCR CD3 inh	PRMT1 FP inh	PAD4 FP inh	PME-1 inh	Fam108B counter	SIAE inh	SIAE confirm
COc1cccc(CNc2nccs2)c1O	4	0	2	7	3	18*	1
Cn1ccc2c(N3CCCC3)cc3c(c21)C1CCC3O1 (centres undefined)	5	4	nt	nt	nt	20*	-1
CCOCCCNc1ncnc2c1[nH]c1ccccc12	4	-2	-5	3	0	1	nt
CC1=C(C(=O)Nc2ccccc2)C(c2ccco2)NC(=O)N1 (centres undefined)	4	0	-3	0	4	-4	nt
O=C(OC12CCCN(C1)/C(=C/c1ccc(Cl)cc1)C2)C1CCCCC1 (centres undefined)	nt	0	nt	nt	nt	18*	0
c1ccc(Nc2ccc3c4c(cccc24)CC3)cc1	-26	3	-43	-7	-1	-21	nt
CCOC(=O)c1c(C)[nH]c(C(=O)OCC(=O)Nc2cc(C)nn2-c2ccccc2)c1C	4	-3	-5	10	-1	18*	-2
O=C(CSc1nc(-c2ccc(Cl)cc2)cs1)Nc1cccc([N+](=O)[O-])c1	16	-2	-5	-49	-30	-98	nt
COc1ccc(C(=O)Nc2cc(OC)c(NC(=O)Nc3ccccc3)cc2OC)cc1	12	1	nt	nt	nt	23*	9
O=C(O)c1cccc(NS(=O)(=O)c2ccc(Cl)c(C(=O)O)c2)c1	1	1	-2	1	4	18*	-3
O=C(CC[C@H]1O[C@@H](n2cnc3c(NC(=O)c4ccccc4)ncnc32)[C@H](O)[C@@H]1O)NCCCN1CCOCC1	0	-2	nt	nt	nt	19*	13
COc1ccc(C(=O)Oc2c(C)occc2=O)cc1OC	2	4	1	-7	-3	-2	nt
O=C1N=c2ccccc2=C1c1sc(=S)n(NC(=O)c2cccc(O)c2)c1O	2	3	nt	nt	nt	29*	33*
COC(=O)c1c([N+](=O)[O-])c(OC)c(OC)c(OC)c1[N+](=O)[O-]	6	-8	-7	3	-6	19*	7
CCOCc1cnc(C)nc1NCC(=O)c1c(C)[nH]c2cc(C)ccc12	-5	-3	2	2	1	1	nt
COc1ccc(NC(=O)Nc2ccc3c(c2)C(=O)N([C@H](C)CO)C[C@H](C)[C@@H](CN(C)S(=O)(=O)c2ccc(OC)cc2)O3)cc1	1	-1	1	nt	nt	22*	-4
COC(=O)C1CN(Cc2cn(Cc3ccc(Cl)cc3)nn2)CCS(=O)(=O)N1Cc1ccc(OC)cc1 (centres undefined)	nt	3	nt	nt	nt	2	nt
N=c1n(CCN2CCCCC2)c2ccccc2n1CC(O)c1cccc(Br)c1 (centres undefined)	0	2	-5	2	-2	33*	4
O=C1OC(c2ccccc2)=NC12CC2c1ccc(Cl)cc1 (centres undefined)	-2	-1	-1	-2	-1	23*	70*
O=C(N/N=C/C1CC=CCC1)c1cc2ccccc2cc1O (centres undefined)	1	0	-4	15	6	19*	8
O=C1CC(c2ccc3ccccc3c2)N=C2N(Cc3ccc4c(c3)OCO4)C/C(=C/c3ccccc3)N12 (centres undefined)	nt	0	nt	nt	nt	-2	nt
CC(C)CN1C[C@@H]2CSCCS(=O)(=O)N2C1=O	nt	1	nt	nt	nt	5	nt
O=C(CSc1nnc(-c2cccc(F)c2)o1)NC1CCCC1	-6	4	nt	nt	nt	20*	-1
CN(C)S(=O)(=O)c1cccc(C(=O)N/N=C\c2ccccc2[N+](=O)[O-])c1	nt	4	nt	nt	nt	2	nt
COc1ccc(-n2c(COc3cccc(C)c3)n[nH]c2=S)cc1	-2	3	-3	-3	-3	19*	-1
SMILES	TCR CD3 inh	PRMT1 FP inh	PAD4 FP inh	PME-1 inh	Fam108B counter	SIAE inh	SIAE confirm
COc1ccc(N2CCOCC2)c(NC(=O)c2ccc(Br)o2)c1	5	4	3	2	0	6	nt
CC(=O)c1ccc(OCC(=O)NC(=O)NC2CCCC2)cc1	3	-3	nt	nt	nt	18*	4
CN1CCN(c2ccc(CNC(=O)c3ccc(-c4ccc(F)c(F)c4)c4ccoc34)cc2)CC1	10	0	nt	nt	nt	19*	7
C=CCn1c(SCc2cccc(C(F)(F)F)c2)nnc1-c1ccc(OC)cc1	nt	-4	nt	nt	nt	6	nt
COc1ccc(C)cc1NC(=O)CCCNC(=O)Cn1cnc2sc(C)c(C)c2c1=O	-8	2	2	-7	-2	-3	nt
CCOC(=O)CSC1=C(C#N)C(c2ccccc2F)C(C(C)=O)=C(C)N1 (centres undefined)	-2	0	0	2	-5	7	nt
O=Nc1c(O)c2ccccc2c2ccccc12	0	2	-2	35*	15	30*	24*
O=[N+]([O-])c1cc(C(F)(F)F)ccc1NCCc1c[nH]c2ccc(O)cc12	-1	6	3	18	8	17*	2
CCn1c2ccccc2c2cc(NC(=O)c3ccccc3[N+](=O)[O-])ccc21	3	-1	2	30*	13	21*	10
COC(=O)[C@]12C[C@H](CC(=O)NCC34CC5CC(CC(C5)C3)C4)C(=O)N(CCc3ccc(OC)c(OC)c3)C1=C[C@H](C1CCCC1)O[C@@H]2C	nt	-1	nt	nt	nt	-4	nt
Cc1ccc(NC(=O)CSc2nccn2Cc2ccccc2)cc1C	1	2	0	-5	6	18*	3
CN(c1cccnc1)c1ccc(NC(=O)CCc2c[nH]c3ccccc23)cc1Br	-6	11	nt	nt	nt	32*	45*
CCCN1CCS(=O)(=O)N(Cc2cn(CC(=O)OCC)nn2)C(C(=O)OC)C1 (centres undefined)	nt	4	nt	nt	nt	2	nt
CC(C)/C=N/Nc1nc(-c2ccc(Br)cc2)cs1	8	1	0	15	1	18*	2
COc1ccccc1N1CCN(C2CCCN(Cc3cccc(O)c3)C2)CC1 (centres undefined)	3	-5	-3	-3	-3	17*	5
COc1cccc(N/N=C/c2cccc(Br)c2O)c1	0	11	-2	2	9	12	nt
O=c1oc(-c2ccc(O)c(O)c2)cc2cccc(O)c12	11	2	-3	nt	nt	5	nt
Cc1ccc(-c2cnc(SCCNC(=O)c3ccco3)[nH]2)cc1	-1	-1	1	-4	1	17*	1
N#Cc1c(C(F)(F)F)cc(-c2ccco2)nc1SCc1ccncc1	4	0	-16	8	2	-5	nt
O=C(N/N=C/C=C/c1ccco1)c1cccc([N+](=O)[O-])c1	3	10	1	-6	-1	17*	-6
